An excerpt weighted towards active compounds, which were near 7.6% of everything screened.
CRE Fsk mod = Cell signaling CRE-BLA (Fsk stim). Potency, µM (titrated, usually from 38.2 µM), without a hit: top-dose activity change, negative = inhibition, hits mostly activators. CHO CRE-bla reporter (cAMP response element driving beta-lactamase), forskolin EC10, beta-lactamase ratio. AID 662, 2007. actives 2.5% (n = 71,000); active = well fitted activation curve with a large enough effect in the signal ratio, with a control signal flat, not every such curve was filed as active; inconclusive = small, poorly fitted or top-dose-only effect, or effect the other way, or a change in a side signal; the % refers to the signal ratio; note: % of control where 0% means no effect
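Beta-lactamase reporter under a cAMP responsive element in CHO cells; compounds tested in titration series against EC10 NKH 477, 3 h at 37 °C. Read-out: CCF4 FRET ratio 460nm/530nm (excitation 405nm) giving %Activity, fitted to AC50.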
HEK293 cAMP ctrl = qHTS Assay for Agonists of the Thyroid Stimulating Hormone Receptor: Activators of Intracellular cAMP Concentrations in Parental HEK 293; parental HEK293 CNG cAMP sensor, membrane potential fluorescence; Potency, µM (titrated, usually from 57.1 µM), for the others: at the highest dose activation, hits mostly activators; actives 2.5% (n = 73,000); AID 938, 2007; note: % of control where 0% means no effect; nearly all actives have a fitted effect of over 55% in size
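Counterscreen for endogenous-receptor signalling: CNG-channel HEK 293 cells report cAMP rise by membrane depolarization. After 60 min dye equilibration with 100 uM RO 20-1724, compounds incubated 30 min before bottom-read fluorescence at 590 nm.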
Tau filament bind = qHTS Assay for Tau Filament Binding | Microtubule-associated protein tau (Homo sapiens), P10636 | recombinant tau filaments, thioflavin S fluorescence, 15 h; filaments grown with octadecylsulfate alongside compound | Potency, µM (series often up to 57.1 µM), for inactives: at the highest dose activity change, negative = inhibition | actives 2% (n = 71,000);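 note: % is set by controls: 0 for no effect and ±100 for the full control effect; actives lower thioflavin S fluorescence by blocking filaments or displacing dye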
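ThS-based fibril read: tau 1 uM final, inducer ODS 30 uM final, 37 C for 15 h, ex 450/em 510 nm.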
ERK AVP inh = qHTS Assay for Inhibitors of the ERK Signaling Pathway using a Homogeneous Screening Assay. HEK293-V1b, vasopressin-stimulated pERK AlphaScreen. Potency, µM (series often up to 57.5 µM), without a hit: at the highest dose activity, negative = inhibition, usual class: inhibitors. actives 0.99% (n = 72,000). AID 995, 2007; note: % is set by controls: 0 for no effect and ±100 for the full control effect; nearly all actives have a fitted effect of over 55% in size
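V1b-HEK293 cells; cpd 30 min 37C; 25 nM vasopressin 5 min; lyse 10 min; AlphaScreen beads 5 hr RT. Normalized to DMSO basal and 25 nM vasopressin; AC50 by Hill fit.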
TSHR agonist = qHTS Assay for Agonists of the Thyroid Stimulating Hormone Receptor | Thyrotropin receptor (Homo sapiens), P16473 | HEK293-CNG-TSHR cells (CNG channel as cAMP sensor), membrane potential dye, cAMP | Potency, µM (doses to about 57.1 µM), without a hit: at the top dose activation, hits mostly activators | actives 0.48% (n = 73,000) | AID 926, 2007; active = well fitted activation curve with a large enough effect in the main read-out, with a control signal flat, not every such curve was filed as active; inconclusive = small, poorly fitted or top-dose-only effect, or a change in a side signal; inactive = no such curve, though single readings can be large or run the other way; % of control where 0% means no effect;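 note: the control signal comes from parental cells without the receptor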
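cAMP rise detected as CNG-channel membrane depolarization by fluorescent dye (emission 590 nm), 30 min after compound, following 60 min dye loading containing 100 uM RO 20-1724 at room temperature. Cells: TSHR/CNG HEK 293, with parental CNG HEK 293 as control.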
An asterisk follows results filed as active; [ ] = dose if it differs, or a comment. Unless noted, calls come from the whole dose curve; as a rule, active = well fitted curve in the direction sought with a large enough effect; inconclusive = small, poorly fitted or top-dose-only effect, or another doubt; inactive = no such curve, though single readings can be large; an effect the other way counts as inactive or inconclusive. Potency is the fitted concentration of half-maximal effect.

`COC(=O)[C@@H]1C[C@@]2(O)[C@@H](O)[C@@H](O)[C@@H](O)C[C@H]2N1Cc1cc(F)ccc1F` gave ERK AVP inh -6%.
COc1cccc(-c2cc(N(C)Cc3ccco3)ncn2)c1 was read as CRE Fsk mod 13%, HEK293 cAMP ctrl 21%, Tau filament bind 5%, ERK AVP inh -6% and TSHR agonist -2%.
Screening COCCn1nnnc1C(c1ccccc1OC)N1CCN(c2ccccc2F)CC1 (stereo not given) returned CRE Fsk mod -11%, HEK293 cAMP ctrl 7.9µM*, Tau filament bind 6%, ERK AVP inh -15% and TSHR agonist inconclusive.
Cc1ccn2c(CCc3nnc4cc(C)ccn34)nnc2c1 was read as CRE Fsk mod 3%[7.6 µM], HEK293 cAMP ctrl 9%[11.4 µM], Tau filament bind 3%[11.4 µM], ERK AVP inh -2%[11.5 µM] and TSHR agonist 0%[11.4 µM].
For O=C(CCCC(=O)N1CCCc2ccccc21)N1CCCc2ccccc21 the results were CRE Fsk mod -3%, HEK293 cAMP ctrl 24%, Tau filament bind 6%, ERK AVP inh 15% and TSHR agonist 28%.
For Cc1nc2ccccc2c2oc(C(=O)N3CCc4ccccc4C3)cc12 the results were CRE Fsk mod inconclusive, HEK293 cAMP ctrl inconclusive, Tau filament bind 416%, ERK AVP inh 7.9µM* and TSHR agonist inconclusive.
Screening N[C@@H](Cn1cc(I)c(=O)n(Cc2ccc(C(=O)O)cc2)c1=O)C(=O)O returned CRE Fsk mod 1%, HEK293 cAMP ctrl inconclusive, Tau filament bind -19%, ERK AVP inh 19% and TSHR agonist inconclusive.
CC1(C)CC(=O)C2=C(C1)OC(N)=C(C#N)C2C#Cc1ccccc1 (stereo not given) was read as CRE Fsk mod -13%, HEK293 cAMP ctrl 4%, Tau filament bind 4%, ERK AVP inh -10% and TSHR agonist 18%.
`CCc1ccc(C2C(C#N)=C(N)SC(N)=C2C#N)s1` gave CRE Fsk mod inconclusive, HEK293 cAMP ctrl 18%, Tau filament bind 25µM*, ERK AVP inh inconclusive and TSHR agonist 24%.
`CN(C)c1ccc(-c2nc(NC3CCNCC3)c3ccccc3n2)cc1` gave CRE Fsk mod inconclusive, HEK293 cAMP ctrl -6%, Tau filament bind inactive, ERK AVP inh -3% and TSHR agonist -8%.
For COc1cccc(Cn2c(=O)c(-c3ccccc3)nc3cnc(N(C)C)nc32)c1 the results were CRE Fsk mod inconclusive, HEK293 cAMP ctrl 18%, Tau filament bind 2%, ERK AVP inh 283% and TSHR agonist 4%.
COc1ccc(N2CCC(CNC(=O)Nc3ccc(C)c(C)c3)C2)cc1 (stereo not given) was read as CRE Fsk mod 5%, HEK293 cAMP ctrl 0%, Tau filament bind inconclusive, ERK AVP inh inconclusive and TSHR agonist -20%.
Screening COC(=O)c1ccc(C)c(NS(=O)(=O)c2ccc(OC)cc2)c1 returned CRE Fsk mod 0.5µM*, HEK293 cAMP ctrl 15%[11.4 µM], Tau filament bind -13%[11.4 µM] and ERK AVP inh -6%.
For Cc1cc(NC(=O)CC(C)(C)C)nc2c1c(=O)oc1ccccc12 the results were CRE Fsk mod 2µM*, HEK293 cAMP ctrl 13%[2.29 µM], Tau filament bind -1% and ERK AVP inh 17%.
`Cc1nc(N)sc1-c1csc(Nc2ccccc2)n1` gave CRE Fsk mod -14%, HEK293 cAMP ctrl -20%, Tau filament bind 20µM*, ERK AVP inh -13% and TSHR agonist -5%.
Screening COc1cc2cc(C(c3nnnn3C3CCCC3)N(C)C3CCCCC3)c(=O)[nH]c2cc1OC (stereo not given) returned CRE Fsk mod 13µM*, HEK293 cAMP ctrl inconclusive, Tau filament bind 16%, ERK AVP inh -3% and TSHR agonist inconclusive.
Screening CCOC(=O)CCc1nc2ccccc2[nH]1 returned CRE Fsk mod 0%, HEK293 cAMP ctrl 1%, Tau filament bind 4%, ERK AVP inh 0% and TSHR agonist -2%.

Assay outcomes (PubChem)
